# Measured values from PubChem BioAssay (NCI).
# About 79,000 compounds went through this panel and 15% of them were active in at least one assay; those are over-represented in the sample as a whole. Unmarked numbers belong to inactive results. The source made the active and inactive calls. Cut-off read from the data, not from the text of the source: active = growth inhibition above about 70%; inactive = the rest.
# Key:
# [1] = NCI Yeast Anticancer Drug Screen. Data for the rad50 strain (AID 155);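 note: 0% = growth of vehicle-only cultures of the same strain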; conditions: S. cerevisiae rad50 strain growth inhibition, stronger effect = higher value
# How it was run: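 DNA repair mutant yeast, compound exposure, growth read-out; inhibition is taken relative to vehicle.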
# [2] = NCI Yeast Anticancer Drug Screen. Data for the mec2-1 strain (AID 157); conditions: S. cerevisiae mec2-1 strain, stronger effect = higher value
# How it was run: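 mec2-1 yeast strain, carrying an alteration in DNA damage repair or cell cycle control, was exposed to compounds; growth inhibition was measured relative to vehicle-treated controls.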
# [3] = NCI Yeast Anticancer Drug Screen. Data for the sgs1 mgt1 strain (AID 161);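 note: 0% = growth of cultures given vehicle only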; conditions: S. cerevisiae sgs1 mgt1 strain, stronger effect = higher value
# How it was run: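 Yeast cells carrying a defined DNA-repair defect were exposed to test compounds. Growth inhibition was measured relative to vehicle-treated controls.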
# [4] = NCI Yeast Anticancer Drug Screen. Data for the cln2 rad14 strain (AID 165);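 note: 0% = growth equal to vehicle treated cultures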; conditions: S. cerevisiae cln2 rad14 strain, stronger effect = higher value
# How it was run: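 Yeast carrying cln2 and rad14 alterations (cell cycle control and DNA damage repair) were exposed to compounds. Growth inhibition was measured against vehicle-treated controls.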
# [5] = NCI Yeast Anticancer Drug Screen. Data for the bub3 strain (AID 167); conditions: S. cerevisiae bub3 mutant strain, stronger effect = higher value
# How it was run: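 In this screen, a yeast mutant lacking normal mitotic checkpoint function is challenged with compound. Relative growth versus vehicle gives the inhibition value.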
# [6] = NCI Yeast Anticancer Drug Screen. Data for the mlh1 rad18 strain (AID 175); conditions: S. cerevisiae mlh1 rad18 strain growth inhibition, stronger effect = higher value
# How it was run: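 Growth inhibition of the yeast strain was measured after compound exposure and expressed relative to vehicle-treated controls. The strain carries defined defects in DNA damage repair.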
# [7] = at 5.0 µM (retest, dose inferred, filed as 0.5)
# [8] = at 50.0 µM (retest, dose inferred, filed as 5.0)
SMILES,"growth inhibition [1, 7]","growth inhibition [1, 8]",growth inhibition ([1]; at 50.0 µM),"growth inhibition [2, 7]","growth inhibition [2, 8]",growth inhibition ([2]; at 50.0 µM),"growth inhibition [3, 7]","growth inhibition [3, 8]",growth inhibition ([3]; at 50.0 µM),"growth inhibition [4, 7]","growth inhibition [4, 8]",growth inhibition ([4]; at 50.0 µM),"growth inhibition [5, 7]","growth inhibition [5, 8]",growth inhibition ([5]; at 50.0 µM),"growth inhibition [6, 7]","growth inhibition [6, 8]",growth inhibition ([6]; at 50.0 µM)
Cc1cc(Cl)ccc1C(=O)c1ccc2ccccc2c1C(=O)O,8%,44%,84% (active),-15%,49%,82.5% (active),3%,54%,78% (active),-7%,65%,83.5% (active),-24%,87% (active),82.4% (active),-36%,52%,78.8% (active)
CCOC(=O)C(C(=O)OCC)C(=O)c1ccc2c(c1)OCO2,3%,83% (active),52.4%,2%,75% (active),35.5%,5%,90% (active),86.9% (active),10%,21%,1.25%,7%,81% (active),89.2% (active),4%,94% (active),60.4%
CS(=O)(=O)OCCN(CCOS(C)(=O)=O)c1ccc(N=Nc2ccccc2)cc1,32%,82% (active),57.7%,15%,73% (active),45%,52%,88% (active),46%,45%,96% (active),49.8%,56%,84% (active),39.5%,22%,69%,76.8% (active)
CCCCCCCCCCCC(=O)[O][Sn]([CH2]C)([CH2]C)[O]C(=O)CCCCCCCCCCC,7%,5%,79.3% (active),2%,2%,88.3% (active),3%,44%,95.8% (active),5%,0%,48.1%,3%,-7%,16.4%,4%,12%,88.7% (active)
C=CCOc1ccc(/C=N/NC(N)=S)cc1,10%,83% (active),88.3% (active),13%,81% (active),87.3% (active),15%,78% (active),44%,6%,87% (active),58.2%,5%,91% (active),88.1% (active),10%,90% (active),52.1%
COC1=C(C)C(=O)C2=C(C1=O)C1C3CC4=C(C(=O)C(OC)=C(C)C4=O)C(CNC(=O)C(C)=O)N3C(C#N)C(C2)N1C (stereo not given),78% (active),98% (active),90.2% (active),53%,99% (active),92% (active),35%,99% (active),91.7% (active),88% (active),96% (active),89.6% (active),22%,98% (active),90.2% (active),51%,99% (active),88.3% (active)
Fc1ccc(NC(=S)SCc2ccc(Cl)c(Cl)c2)cc1,4%,92% (active),98.1% (active),3%,91% (active),99% (active),0%,97% (active),98.8% (active),-3%,92% (active),98.3% (active),3%,90% (active),98.2% (active),0%,94% (active),98.8% (active)
COc1ccc(N2CCN(CC(O)COc3cc4c(c5c3CCCC5)CCCC4)CC2)cc1 (stereo not given),15%,98% (active),45.4%,17%,98% (active),99% (active),22%,97% (active),54.7%,6%,98% (active),84.2% (active),13%,97% (active),92% (active),9%,96% (active),77.6% (active)
C[Si](C)(C)CN1C(=O)c2ccccc2C1(O)c1ccccc1 (stereo not given),-2%,69%,69.8%,-1%,66%,35.8%,-4%,74% (active),47.5%,-1%,29%,42.5%,-3%,33%,4.2%,-1%,69%,71.2% (active)
O=C(Nc1c(Cl)cccc1Cl)OCc1ccc2c(c1)OCO2,46%,54%,35.8%,33%,32%,48.6%,44%,53%,50%,33%,43%,14.3%,46%,73% (active),43%,41%,42%,35.9%
